# Values joined by “and” are separate entries in the source; they are usually repeats but may differ in a detail not shown here. Equal values may be shown once. Over roughly 5,300 compounds, “PER2::LUC luminescence relative to vehicle control” has its median near 0.96; the highest 2% begin near 1.3. For the sample, the highest values were picked, then their nearest neighbours and some compounds at random.
# Test system: mPer2Luc MEF
# Test: PER2::LUC luminescence relative to vehicle control (fold of vehicle); higher = higher PER2::LUC reporter signal
# Details: 10 µM
# Procedure, shortened: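 In 384-well plates, ~3000 mPer2Luc reporter mouse embryonic fibroblasts per well were cultured in DMEM with 10% FBS at 37 °C and 5% CO2 for 48 h before compounds from commercial libraries were added at 10 μM. ONE-Glo luciferase readings were taken 24 h and 30 h after treatment. Each value is PER2::LUC luminescence given as fold of vehicle control.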
SMILES,PER2::LUC luminescence (time after treatment 24 h),PER2::LUC luminescence (time after treatment 30 h)
O=C1c2ccccc2-n2c1nc1ccccc1c2=O,0.998,0.885
O=C(OOC(=O)c1ccccc1)c1ccccc1,1.2,0.843
CNC(=O)c1cc(Oc2ccc(NC(=O)Nc3ccc(Cl)c(C(F)(F)F)c3)cc2)ccn1,0.556 and 0.486,0.816 and 0.513
CC(C)(C)c1ccc(/C=C/C(=O)Nc2ccc3c(c2)OCCO3)cc1,0.942,1.11
C#CCN(C)CCCOc1ccc(Cl)cc1Cl,1.23,1.37
CC(C)(C)c1nc2c3cc[nH]c(=O)c3c3cc(F)ccc3c2[nH]1,0.802,0.906
Cc1onc(-c2ccccc2)c1C(=O)N1CCN(c2ccc([N+](=O)[O-])cc2Cl)CC1,0.896,1.04
CC(Oc1ccc(Oc2cnc3ccc(Cl)cc3n2)cc1)C(=O)O (stereo not drawn),1.14,1.05
COc1cc(/C=C/C(=O)O)cc(OC)c1OC,0.994,0.955
O=C1C[C@@H](c2ccc(O)c(O)c2)Oc2cc(O)cc(O)c21,0.983,1.05
Clc1ccc(N/N=C(/c2ccccc2)c2ccccn2)nc1,0.832,0.785
Cc1cc(Nc2ccc(NC(=O)c3ccc(Nc4ccnc5ccccc45)cc3)cc2)nc(N)n1,0.945,1
COc1cccc(CNC(=O)Nc2nc(-c3ccncc3)cs2)c1,0.558,0.601
CCCCOc1ccc(C(=O)Nc2ccc(F)cc2F)cc1,1.29,1.34
O=C(O)CC1CC(c2ccccc2)=NO1 (stereo not drawn),0.994 and 1.06,0.948 and 1.15
O=c1ncccn1[C@@H]1O[C@H](CO)[C@@H](O)[C@H]1O,0.999,1.07
Cc1cc2nc3c(=O)[nH]c(=O)nc-3n(C[C@H](O)[C@H](O)[C@H](O)COP(=O)(O)O)c2cc1C,1.22,0.887
COc1cc2ncnc(Nc3cccc(Cl)c3)c2cc1OC,0.991 and 0.715,0.978 and 0.705
FC(F)(F)COB(OCC(F)(F)F)OCC(F)(F)F,0.958,1
NC(=O)c1ccc2nc(-c3ccc(Oc4ccc(Cl)cc4)cc3)[nH]c2c1,1.29,1.16

SMILES,PER2::LUC luminescence (time after treatment 24 h),PER2::LUC luminescence (time after treatment 30 h)
COc1ccc2[nH]c([S+]([O-])Cc3ncc(C)c(OC)c3C)nc2n1 (stereo not drawn),0.776,1.01
COc1cc(O)c(C(=O)/C=C/c2ccc(OC)c(O)c2)c(OC)c1,1.08,1
Nc1ncnc2c1c(-c1ccc(Oc3ccccc3)cc1)nn2[C@@H]1CCCNC1,0.544,0.62
O=C(NCC1(c2nc(-c3ccccc3)cs2)CCOCC1)c1cccc(-c2noc(C(F)(F)F)n2)c1,0.923,0.884
CC1=C(/C=C/C(C)=C/C=C/C(C)=C/C=C/C=C(C)/C=C/C=C(C)/C=C/C(=O)[C@]2(C)C[C@@H](O)CC2(C)C)C(C)(C)C[C@H](O)C1,0.964,0.922
CC1(C)S[C@@H]2[C@H](NC(=O)COc3ccccc3)C(=O)N2[C@H]1C(=O)O,1.09,1.56
COc1cc(-c2coc3cc(O)c(OC)c(O)c3c2=O)cc(O)c1OC,1.37,1.39
COC(=O)[C@@H]1OC(=O)C2OC23[C@@]1(C)CCC1[C@@]2(C)CCC(=O)C(C)(C)C2C[C@@H](OC(C)=O)[C@]13C (stereo partly drawn),0.9,0.921
O=C(O)c1cc(N(Cc2ccccc2O)Cc2cc(O)ccc2O)ccc1O,1.05,1.03
CCOC(=O)C1=Cc2ccc(C(F)(F)C(F)(F)F)cc2N=C(N)C1,1.07,1.05
O=C(NCc1cccc(O)c1)c1cc2cc(F)ccc2[nH]1,0.948,0.986
C[C@@H]1C[C@H]2[C@@H]3C[C@H](F)C4=CC(=O)C(Cl)=C[C@]4(C)[C@@]3(F)[C@@H](O)C[C@]2(C)[C@@]1(O)C(=O)CO,0.765,0.857
COc1cc(O)c2c(=O)c(O)c(-c3ccccc3)oc2c1,0.99,1.06
O=c1cc(-c2ccccc2F)[nH]c2cc3c(cc12)OCO3,0.9,0.871
Cn1cc(-c2ccc3nnc(Sc4ccc5nn(C)cc5c4)n3n2)cn1,0.782,0.785
CC(C(=O)O[C@]12CCC[C@H](CC1)N2C)c1ccc(Br)cc1 (stereo partly drawn),0.821,0.934
O[C@@](Cc1ncc(CC2(C(F)(F)F)CC2)[nH]1)(c1ccc(-n2cccn2)cc1)C(F)(F)F,0.966,0.921
CC1(C)S[C@@H]2[C@H](NC(=O)C(C(=O)O)c3ccccc3)C(=O)N2[C@H]1C(=O)O (stereo partly drawn),1.05,1.03
Cc1ccc(NC(=O)c2cccc(N(C)C)c2)cc1NC(=O)c1ccc(O)cc1,1.1,1.56
C/C1=C2N=C(/C=C3N=C(/C(C)=C4\[N-]C(C(CC(N)=O)C4(C)CCC(=O)NCC(C)OP(=O)([O-])OC4C(CO)OC(n5cnc6cc(C)c(C)cc65)C4O)C4(C)N=C1C(CCC(N)=O)C4(C)CC(N)=O)C(CCC(N)=O)C\3(C)C)C(CCC(N)=O)C/2(C)CC(N)=O.[CH3-].[Co+3] (stereo not drawn),1.07,1.03

SMILES,PER2::LUC luminescence (time after treatment 24 h),PER2::LUC luminescence (time after treatment 30 h)
CCCCCCCCCCCCCCCC(=O)OC/C=C(C)/C=C/C=C(C)/C=C/C1=C(C)CCCC1(C)C,0.929 and 0.69,0.976 and 0.869
O=c1cc(-c2ccc(O)cc2)oc2ccc(O)cc12,1.72,1.87
COc1cc2ncnc(Nc3cccc(I)c3)c2cc1OC,0.808,0.774
N[C@H](CC(=O)O)C(=O)O,1.09,1.08
CC1=C(/C=C/C(C)=C/C=C/C(C)=C/C(=O)Nc2ccc(O)cc2)C(C)(C)CCC1,0.452 and 1.09,0.603 and 1.06
Cc1c(OCC(F)(F)F)ccnc1C[S@@+]([O-])c1nc2ccccc2[nH]1,1.68 and 1.14,1.73 and 1.12
COc1ccc(-c2ccc3cc(C(=O)O)ccc3c2)cc1C12CC3CC(CC(C3)C1)C2,1.49,1.86
O=C[C@H](O)[C@@H](O)[C@H](O)CO (racemic),0.94,1.06
COc1ccc2[nH]c([S+]([O-])Cc3ncc(C)c(OC)c3C)nc2c1 (stereo not drawn),0.886,1.08
N#Cc1cc(-c2ccnc(Nc3ccc(N4CCOCC4)cc3)n2)ccc1OC1CCOCC1,0.507,0.584
COc1cccc(NCC(O)Cn2c3ccc(Br)cc3c3cc(Br)ccc32)c1 (stereo in doubt),0.88,0.955
O=C1CN(/N=C/C=C/c2ccc([N+](=O)[O-])o2)C(=O)N1,1.04,1.01
O=c1[nH]c(C2CCCN2)nc2c1oc1ccc(Cl)cc12 (stereo not drawn),1.22,1.29
C[C@@H]1CCNC(=O)c2cc3ccc(C(=O)Nc4nc5ccccc5n4CCCN(C)C)cc3n21,0.548,0.586
COCCCOc1ccnc(C[S+]([O-])c2nc3ccccc3[nH]2)c1C (stereo not drawn),1.15 and 1.39 and 1.44,1.12 and 1.68 and 1.47
O=C1C[C@@H](c2ccccc2)Oc2cc(O)cc(O)c21,1.07,1.08
COc1cc(NC(=O)c2ccccn2)ccc1Cl,1.13,1.38
COC(=O)CC1CC(c2ccc(O)cc2)=NO1 (stereo not drawn),1.51,1.75
O=c1c(O)c(-c2ccccc2O)oc2cc(O)cc(O)c12,0.983,0.996

# — the supplement of paper PMC9334596
